Drawing on PubChem BioAssay, this text covers z-score and composite z-score for 7 compounds.

Assay [1] in a line: E. coli DRC41 culture turbidity changes, primary screen, E. coli filamentation inducer project, strain DRC41, OD650, 48 h (AID 1152).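 Further: E. coli MC1000 strain DRC41 lacking acrAB efflux pump and sulA.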 Conditions: E. coli DRC41 (acrAB sulA), higher = more signal, called active from +8 up or from −8 down.
The nature of assay [2]: small-molecule binders of probe aLefty1, primary screen, biochemical, small-molecule microarray, 635/667 nm fluorescence (AID 1153).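 Further: score merges spot fluorescence with signal-to-noise ratio from the scanned slide images.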 Conditions: higher = more signal.
Assay [3] is described as follows: PSAC antagonists in infected red cells, primary screen, cell-based, P. falciparum Indochina, OD700, 1 h (AID 1154). The conditions noted are these: P. falciparum Indochina infected RBC osmotic lysis, higher = more signal, called active from +8 up or from −8 down.
Assay [4] can be described thus: PSAC antagonists in infected red cells, primary screen, cell-based, P. falciparum Indochina, OD700, 2 h (AID 1155).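 Further: lysis reports solute entry through the parasite surface anion channel PSAC; channel blockers reduce lysis of infected cells.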 Conditions: P. falciparum Indochina infected erythrocytes, osmotic lysis OD700; higher = more signal, called active from +8 up or from −8 down.
Assay [5] is described as follows: osmotic lysis modulators in infected erythrocytes, primary screen, PSAC antagonist project, cell-based, P. falciparum Indochina, OD700, 3 h (AID 1156). The conditions noted are these: higher = more signal, called active from +8 up or from −8 down.
Assay [6] in a line: PSAC antagonists in infected red cells, primary screen, cell-based, P. falciparum Indochina, OD700, 18 h (AID 1157). Conditions: P. falciparum Indochina infected erythrocytes, osmotic lysis OD700, 18 h; higher = more signal, called active from +8 up or from −8 down.
The nature of assay [7]: modulators of S6 phosphorylation in cells, primary screen, cell-based, A549, cytoblot, luminescence, serum-stimulated (AID 1158).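 Further: serum-stimulated A549 lung adenocarcinoma cells; signal is phosphorylated S6 detected by cytoblot immunostaining with HRP secondary.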 The conditions noted are these: A549 phospho-S6 cytoblot, 5 h, higher = more signal.
Assay [8] concerns the target NADPH oxidase 2 (Homo sapiens) (UniProt P04839). Briefly: NOX2-dependent H2O2 signal modulators, primary screen, NOX inhibitor project, cell-based, HEK293-NOX2, PMA-stimulated, Amplex Red fluorescence (AID 1159). Further: test concentration not given here. The conditions noted are these: 45 min, higher = more signal, called active from +8 up or from −8 down.
The target in assay [9] is NADPH oxidase 4 (Homo sapiens) (UniProt Q9NPH5). In words: NOX4-dependent H2O2 signal modulators, primary screen, NOX inhibitor project, cell-based, HEK293-NOX4, tetracycline-induced, Amplex Red fluorescence (AID 1160). Conditions: 45 min, higher = more signal, called active from +8 up or from −8 down.
For assay [10], the target named is NADPH oxidase 5 (Homo sapiens) (UniProt Q96PH1). Briefly: NOX5-dependent H2O2 signal modulators, primary screen, NOX inhibitor project, cell-based, HEK293-NOX5, Amplex Red fluorescence (AID 1161). Conditions: HEK293-NOX5, ionomycin, 45 min, higher = more signal.
The nature of assay [11]: A549 cell viability effects, profiling panel, calcein-AM fluorescence, 48 h, basal (AID 1162). Further: test concentration not given here. The conditions noted are these: higher = more signal.
The nature of assay [12]: adipocyte viability effects, profiling panel, cell-based, 3T3-L1 adipocytes, calcein-AM fluorescence, 48 h, basal (AID 1163). Further: test concentration not given here. The conditions noted are these: 3T3-L1 adipocytes viability, higher = more signal.
The nature of assay [13]: HepG2 cell viability effects, profiling panel, calcein-AM fluorescence, 48 h, basal (AID 1164). Further: test concentration not given here. Conditions: higher = more signal.
A short description of assay [14]: MM1S cell viability effects, profiling panel, calcein-AM fluorescence, 48 h, basal (AID 1165).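 Further: viability of MM1S multiple myeloma cells under basal unstimulated conditions; test concentration not given here.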 The conditions noted are these: higher = more signal.
Assay [15] in a line: basal RPMI8226 viability, no added stimulus, profiling panel, cell-based, calcein-AM fluorescence, 48 h, PK04 Diversity Set (AID 1166).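 Further: cells grown under basal conditions without added stimulus; test concentration not given here.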 Conditions: RPMI8226 myeloma viability, higher = more signal.
Assay [16] in a line: basal HepG2 mitochondrial membrane potential changes, profiling panel, cell-based, JC-1 fluorescence, 24 h, 100 nL compound (AID 1167). Further: test concentration not given here. Conditions: higher = more signal.
Assay [17] can be described thus: basal 3T3-L1 adipocyte mitochondrial potential changes, profiling panel, cell-based, JC-1 fluorescence, 3T3-L1 adipocytes, 24 h, 100 nL compound (AID 1168). Further: test concentration not given here. Conditions: JC-1 mitochondrial fluorescence, higher = more signal, called active from +8 up or from −8 down.
Assay [18] in a line: basal RPMI8226 mitochondrial membrane potential changes, profiling panel, cell-based, JC-1 fluorescence, 24 h, 100 nL compound (AID 1169). Further: test concentration not given here. The conditions noted are these: RPMI8226 myeloma, JC-1 mitochondrial potential fluorescence, higher = more signal.
The nature of assay [19]: basal MM1S mitochondrial membrane potential changes, profiling panel, cell-based, JC-1 fluorescence, 24 h, 100 nL compound (AID 1170). Further: test concentration not given here. The conditions noted are these: higher = more signal.
Assay [20] in a line: A549 lung cancer cell viability effects, profiling panel, resazurin fluorescence, 24 h, PK04 Diversity Set (AID 1171). Further: test concentration not given here. The conditions noted are these: higher = more signal, called active from +8 up or from −8 down. (In general: The colour change of resazurin is a common sign of viable cells or microbes.)

Active and inactive are the calls of the source.

Sequence of NADPH oxidase 2 (Homo sapiens) (P04839 whole entry, looked up): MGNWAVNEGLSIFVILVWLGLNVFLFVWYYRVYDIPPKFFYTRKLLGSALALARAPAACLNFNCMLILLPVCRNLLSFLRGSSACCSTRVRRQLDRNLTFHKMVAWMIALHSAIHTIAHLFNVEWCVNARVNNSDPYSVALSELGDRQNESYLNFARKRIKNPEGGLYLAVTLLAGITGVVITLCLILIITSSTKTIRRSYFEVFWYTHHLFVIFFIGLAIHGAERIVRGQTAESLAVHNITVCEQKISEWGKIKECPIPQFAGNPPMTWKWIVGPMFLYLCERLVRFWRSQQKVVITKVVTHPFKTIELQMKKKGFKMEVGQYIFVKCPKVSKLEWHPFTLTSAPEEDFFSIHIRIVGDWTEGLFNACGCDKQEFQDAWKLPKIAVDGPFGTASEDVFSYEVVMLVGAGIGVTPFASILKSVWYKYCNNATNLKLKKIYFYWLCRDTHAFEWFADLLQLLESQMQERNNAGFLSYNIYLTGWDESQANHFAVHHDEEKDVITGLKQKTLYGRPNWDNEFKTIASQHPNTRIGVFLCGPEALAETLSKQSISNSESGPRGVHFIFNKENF
Sequence of NADPH oxidase 4 (Homo sapiens) (Q9NPH5 whole entry, looked up): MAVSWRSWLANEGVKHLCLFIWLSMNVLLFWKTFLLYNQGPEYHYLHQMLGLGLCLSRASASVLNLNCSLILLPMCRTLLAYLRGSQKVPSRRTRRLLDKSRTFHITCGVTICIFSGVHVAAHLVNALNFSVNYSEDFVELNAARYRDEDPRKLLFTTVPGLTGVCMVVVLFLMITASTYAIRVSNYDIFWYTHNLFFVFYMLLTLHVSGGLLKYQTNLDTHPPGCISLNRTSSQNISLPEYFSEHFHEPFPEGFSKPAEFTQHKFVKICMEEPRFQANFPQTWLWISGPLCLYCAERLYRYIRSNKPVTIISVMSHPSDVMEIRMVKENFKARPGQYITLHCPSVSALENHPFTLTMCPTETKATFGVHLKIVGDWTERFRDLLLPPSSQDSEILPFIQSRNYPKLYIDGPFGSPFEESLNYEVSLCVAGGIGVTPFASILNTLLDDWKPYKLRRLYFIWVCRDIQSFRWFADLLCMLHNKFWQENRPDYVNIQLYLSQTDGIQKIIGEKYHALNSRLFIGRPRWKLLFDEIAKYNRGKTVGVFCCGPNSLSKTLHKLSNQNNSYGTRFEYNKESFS
Sequence of NADPH oxidase 5 (Homo sapiens) (Q96PH1 whole entry, looked up): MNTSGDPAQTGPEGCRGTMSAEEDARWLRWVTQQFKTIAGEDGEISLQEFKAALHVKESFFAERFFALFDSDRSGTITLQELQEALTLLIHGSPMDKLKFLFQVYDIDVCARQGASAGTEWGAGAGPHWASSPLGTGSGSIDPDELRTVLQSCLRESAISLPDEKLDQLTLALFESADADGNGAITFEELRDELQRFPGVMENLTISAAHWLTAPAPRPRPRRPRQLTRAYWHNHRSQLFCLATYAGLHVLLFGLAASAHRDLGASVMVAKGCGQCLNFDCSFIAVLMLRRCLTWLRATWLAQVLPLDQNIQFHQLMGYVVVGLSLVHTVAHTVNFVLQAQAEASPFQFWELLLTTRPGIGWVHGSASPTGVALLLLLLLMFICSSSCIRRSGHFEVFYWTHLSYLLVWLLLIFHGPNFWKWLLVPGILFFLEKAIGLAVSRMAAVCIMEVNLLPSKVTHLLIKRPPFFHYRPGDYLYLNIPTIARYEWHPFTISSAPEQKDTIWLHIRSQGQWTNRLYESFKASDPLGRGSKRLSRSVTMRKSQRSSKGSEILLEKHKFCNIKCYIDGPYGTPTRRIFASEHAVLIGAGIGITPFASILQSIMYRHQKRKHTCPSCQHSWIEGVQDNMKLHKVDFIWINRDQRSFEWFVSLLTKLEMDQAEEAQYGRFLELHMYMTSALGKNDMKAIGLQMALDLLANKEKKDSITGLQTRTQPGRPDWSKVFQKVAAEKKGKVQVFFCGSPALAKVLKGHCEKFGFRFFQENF

`[N-]=[N+]=Nc1ccccc1C[C@@]1(C(=O)NCC(O)CO)N=C(c2ccc(OCCCO)cc2)O[C@@H]1c1ccccc1` (stereo not given in full): the z-score was 0.445 (inactive) in [1]; 26.6 (active) in assay [3]; 14.1 (active) in [4]; 2.05 (inactive) in [5]; 1.87 (inactive) in [6]; 0.122 in assay [7]. The z-score in assay [8] was 2.51 (inactive); in assay [9], 0.662 (inactive); in [10], -0.946; in assay [11], 0.378; in assay [12], -0.326; in assay [13] it was 0.75. Also, the z-score in [14] is -0.39; in assay [15], -0.342; in assay [16], 0.582; in assay [17], -0.186 (inactive); in assay [18], -1.2; in assay [19], -0.145. Besides, the z-score in assay [20] was -0.235 (inactive). The composite z-score in assay [2] worked out at 0.102.
In the case of `CC(C)C(O)C1C=CC2C(=O)NC(=O)C2N1Nc1ccccn1` (stereo not given), the z-score was -0.668 (inactive) in assay [1]; -0.292 (inactive) in assay [3]; 0.695 (inactive) in [4]; -0.0484 (inactive) in assay [5]; 0.826 (inactive) in assay [6]; -0.846 in [7]. In addition, the z-score was -1.22 (inactive) in assay [8]; -1.41 (inactive) in assay [9]; -1.79 in assay [10]; -0.188 in assay [11]; 0.258 in assay [12]; 0.0775 in assay [13]. Moreover, the z-score is 0.253 in assay [14]; 0.11 in assay [15]; 0.119 in assay [16]; -1.28 (inactive) in assay [17]; 0.231 in assay [18]; -0.0451 in assay [19]. Moreover, in assay [20], the z-score was -1.05 (inactive). For the same compound, the composite z-score in assay [2] amounted to 0.134.
On to `CCOC(=O)C[C@H]1[C@H](OC(=O)Cc2ccc3c(c2)OCO3)[C@@H](NC(=O)c2ccc3ccccc3n2)c2cc(OCCCO)ccc2N1C(=O)Cc1ccc(OC)cc1`, for which the z-score was 2.14 (inactive) in assay [1]; 21.8 (active) in assay [3]; 5.31 (inactive) in assay [4]; -0.997 (inactive) in assay [5]; 0.0217 (inactive) in [6]; 2.03 in assay [7]. Further, the z-score in [8] is -1.47 (inactive); in [9] it was 0.824 (inactive); in [10], 0.159; in assay [11], 0.703; in assay [12], 0.867; in [13], 1.03. The z-score in assay [14] is 0.406; in [15], -0.603; in [16], 2.42; in assay [17] it was -0.115 (inactive); in assay [18], 0.167; in [19], -0.882. Also, in [20], the z-score is -0.64 (inactive). For the same compound, the composite z-score in [2] is -0.0573.
Regarding `CC(C)c1nc2cc(Br)ccc2c(=O)o1`, the z-score was 0.537 (inactive) in [1]; 2.79 (inactive) in assay [3]; 0.153 (inactive) in [4]; 0.958 (inactive) in [5]; 0.303 (inactive) in [6]; -0.228 in assay [7]. The z-score in [8] is -0.421 (inactive); in [9], -0.0107 (inactive); in assay [10], 0.118; in assay [11] it was -0.374; in [12], 0.124; in assay [13] it was -1.32. Besides, the z-score is 0.345 in assay [14]; -0.262 in assay [15]; -0.0593 in [16]; 0.316 (inactive) in assay [17]; 0.593 in [18]; -0.259 in assay [19]. Further, in assay [20], the z-score is 0.0924 (inactive). The compound also yielded a composite z-score in assay [2] of 0.202.
On to `C=CCOC(=O)[C@H]1[C@@H]2C(=O)O[C@@H](c3ccccc3)[C@@H](c3ccccc3)N2[C@@H](c2ccc(OCCOC(=O)[C@@H]3C[C@@H]4C(=O)N[C@@H](CCCC[N+](C)(C)C)C(=O)N4[C@@H]3c3ccc(O)cc3)cc2)[C@]12C(=O)Nc1ccc(I)cc12`, for which the z-score is -1.78 (inactive) in assay [1]; -1.03 (inactive) in assay [3]; -0.497 (inactive) in [4]; 5.53 (inactive) in assay [5]; -0.582 (inactive) in assay [6]; -2.1 in [7]. Besides, the z-score in assay [8] was 1.66 (inactive); in [9], -1.21 (inactive); in assay [10], 0.61; in assay [11], -0.717; in assay [12], -0.169; in [13] it was -0.457. Moreover, the z-score was -2.9 in [14]; -1.43 in assay [15]; -2 in assay [16]; 0.638 (inactive) in [17]; -0.767 in assay [18]; -0.879 in assay [19]. Also, the z-score in assay [20] is 0.281 (inactive). In assay [2], this compound gave a composite z-score of 0.521.
`CCOC(=O)C1=CC[C@@H](c2ccc(OC)cc2)N(S(=O)(=O)c2ccc(C)cc2)[C@H]1c1ccc(C)cc1`: the z-score in assay [1] was -1.22 (inactive); in assay [3], 0.833 (inactive); in assay [4], 0.905 (inactive); in assay [5] it was -0.715 (inactive); in assay [6], 0.68 (inactive); in assay [7], -0.752. Also, the z-score in [8] was 0.864 (inactive); in assay [9] it was -0.627 (inactive); in [10] it was 0.0417; in assay [11], -0.35; in assay [12], -1.09; in assay [13] it was 0.65. Moreover, the z-score is 0.632 in assay [14]; 0.583 in assay [15]; 2.39 in assay [16]; -0.717 (inactive) in assay [17]; 0.859 in assay [18]; -0.897 in [19]. In addition, in [20], the z-score was 0.302 (inactive). In addition, in assay [2], the composite z-score is 0.578.
As to `COc1cc(CO)cc(I)c1O[C@H]1C=C(C(=O)NCCO)C[C@@H]2O[C@H]12`, the z-score in assay [1] was -0.211 (inactive); in assay [3], 11.1 (active); in assay [4], 3.45 (inactive); in assay [5], 2.06 (inactive); in assay [6], 2 (inactive); in assay [7], 0.179. For the same compound, the z-score in assay [8] was 1.46 (inactive); in assay [9] it was -0.691 (inactive); in [10], -6.01; in [11], -0.42; in assay [12], 0.254; in assay [13] it was -0.697. The z-score in [14] was 0.264; in assay [15] it was -3.2; in assay [16] it was -0.873; in [17] it was -0.389 (inactive); in [18], -0.443; in assay [19], -0.52. In assay [20], the z-score was -1.41 (inactive). Also, the composite z-score in [2] worked out at 0.369.
